About 83,000 compounds went through this panel and 20% of them were active in at least one assay; those are over-represented in the sample as a whole.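 Cell lines were cultured in 96-well plates, exposed to a single compound concentration, and assessed for percent growth 48 hours later.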 The source made the active and inactive calls. How the source made its calls: active means growth percent below 10; inactive means the rest.
These compounds were tested on HL-60(TB) leukemia (assay: NCI-60 one-dose screen, 48 h (100 = growth as untreated, 0 = no growth, -100 = all killed)). Settings: 10 µM unless noted.
`N#Cc1ccc(C(=O)CSc2nc(Nc3ccc(S(N)(=O)=O)cc3)c3ccccc3n2)cc1` was tested, and the growth was 105% (inactive).
With `Fc1cc(F)cc(NNC(=S)c2ccccc2)c1` the growth was 30.5% (inactive).
For `CCOC(=O)/C(F)=C/C1CC1CCc1cccc(C(F)(F)F)c1` (stereo unspecified), the growth was 91.4% (inactive).
For `CC(C)=CCc1c(O)c(CC=C(C)C)c2c(c1O)C(=O)C1=C[C@@H]3C[C@H]4C(C)(C)O[C@@](C/C=C(\C)C(=O)O)(C3=O)[C@@]14O2`, the growth was -14.1% (active).
With `CC(O)c1cc2ccccc2c(=O)o1` (stereo unspecified) the growth was 102% (inactive).
For `O=S(=O)(NCCCNc1nccc(-c2[nH]c(-c3ccccc3)nc2-c2ccc(F)c(O)c2)n1)c1cccc(F)c1`, the growth was 95.7% (inactive).
For `Nc1nc(-c2cccc([N+](=O)[O-])c2)c(N=Nc2ccccc2[N+](=O)[O-])s1`, the growth was 96.5% (inactive).
For `CCc1cccc(NC(=O)CNc2cc(S(=O)(=O)N(C)C)cc(C)c2C)c1`, the growth was 128% (inactive).
For `O=C(NCCn1ccnc1)c1ccc(-c2nc3ccc4[nH]ncc4c3c3c2CCCC3)cc1`, the growth was 76.9% (inactive).
With `Nc1cc(F)ccc1NC(=O)c1ccc(NC(=O)C/C=C/c2cccnc2)cn1` the growth was 11.3% (inactive).
`CC(=O)NC(C)(C)C(=O)N[C@@H](C)C(=O)NC(C)(C)C(=O)N[C@@H](C)C(=O)NC(C)(C)C(=O)N[C@@H](C)C(=O)N[C@@H](CCC(N)=O)C(=O)NC(C)(C)C(=O)N[C@H](C(=O)NC(C)(C)C(=O)NCC(=O)N[C@@H](CC(C)C)C(=O)NC(C)(C)C(=O)N1CCC[C@H]1C(=O)N[C@H](C(=O)NC(C)(C)C(=O)NC(C)(C)C(=O)N[C@@H](CCC(N)=O)C(=O)N[C@@H](CCC(N)=O)C(=O)N[C@H](CO)CC1CCCCC1)C(C)C)C(C)C` was tested, and the growth was 10.3% [5 µM] (inactive).
With `CSc1ccc(/C(=N/N=C(N)N)c2ccc(F)cc2)cc1` the growth was -31.7% (active).
In the case of `N#Cc1c(-c2ccccc2)cc(-c2c[nH]c3ccccc23)nc1-c1c[nH]c2ccccc12`, the growth was 104% (inactive).
`CCCCCCOC(=O)c1cc(-c2ccc(F)cc2)nc2ccccc12` was tested, and the growth was 77.8% (inactive).
With `O=C(Nc1nc2ccc([N+](=O)[O-])cc2s1)Nc1ccccc1Cl` the growth was 28.7% (inactive).
In the case of `COC(=O)c1ccc(NC2=C/C(=N/S(=O)(=O)c3ccc(C(=O)O)cc3)c3ccccc3C2=O)cc1`, the growth was -15.9% (active).
